Screening data from PubChem BioAssay.
Hits are enriched below; roughly 10% of the tested compounds scored in any of these assays.
VP16 counter – Gal4-VP16 reporter inhibition counter-screen. Drosophila S2 Gal4-VP16 UAS-luciferase, luminescence, 20 h. Potency, µM (titrated, usually from 53.6 µM), hits mostly inhibitors. hit rate 3.5% among 310,000. AID 2546;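 note: Gal4-VP16 expression switched on by copper sulfate through the metallothionein promoter; nearly all actives have a fitted effect of over 50% in size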
MCF10A rerep – inducers of DNA re-replication in MCF 10A breast cells; MCF 10A DNA re-replication, Hoechst nuclear intensity, 48 h; Potency, µM (highest dose often 46.1 µM), usual class: activators; hit rate 2.9% among 350,000; AID 624296; note: nearly all actives have a fitted effect of over 50% in size
SW480 rereplic – inducers of DNA re-replication in SW480 colon cancer cells; hit rate 1.8% among 340,000; AID 624297; SW480 DNA re-replication, Hoechst DNA content imaging, 48 h; Potency, µM (titrated, usually from 46.1 µM), hits mostly activators; note: nearly all actives have a fitted effect of over 55% in size
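Treated cells incubate 48 hr (37 C, 5% CO2), are stained 40 min with Hoechst, and nuclear fluorescence is enumerated; a rise in nuclei with high DNA signal marks re-replication.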
RORgamma inh – blocks mouse ROR gamma transcriptional activity; P51450; Drosophila S2 Gal4-RORgamma UAS-luciferase reporter, 20 h; Potency, µM (series often up to 53.6 µM), usual class: inhibitors; hit rate 5.4% among 310,000; note: nearly all actives have a fitted effect of over 60% in size
Target sequence (P51450 whole entry, looked up, the tested form may be a part): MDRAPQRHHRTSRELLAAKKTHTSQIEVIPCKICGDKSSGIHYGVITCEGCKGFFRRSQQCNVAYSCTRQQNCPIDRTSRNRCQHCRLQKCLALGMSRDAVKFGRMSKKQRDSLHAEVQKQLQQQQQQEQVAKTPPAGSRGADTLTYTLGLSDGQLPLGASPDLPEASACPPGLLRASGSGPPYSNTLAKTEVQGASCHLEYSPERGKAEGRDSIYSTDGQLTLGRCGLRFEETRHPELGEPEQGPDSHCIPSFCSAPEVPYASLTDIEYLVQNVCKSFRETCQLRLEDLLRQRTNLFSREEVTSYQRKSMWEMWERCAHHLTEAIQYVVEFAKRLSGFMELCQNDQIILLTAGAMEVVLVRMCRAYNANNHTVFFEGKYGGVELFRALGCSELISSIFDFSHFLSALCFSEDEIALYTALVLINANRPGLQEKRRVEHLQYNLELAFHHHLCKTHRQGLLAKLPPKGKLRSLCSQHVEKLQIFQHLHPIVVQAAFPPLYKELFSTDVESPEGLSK
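In this cell-based reporter format, copper sulfate (700 uM final) drives Gal4–ROR gamma fusion expression from a metallothionein promoter in Drosophila Schneider cells; compounds preincubated 1 hr, reporter read after 20 hr at ambient temperature.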
ELG1 repair inh – inhibitors of ELG1-dependent DNA repair in HEK293T cells. HEK293T ELG1-luciferase reporter, luminescence, 16 h; DNA damage induced by 5-fluorouridine. Potency, µM (highest dose often 46.1 µM), hits mostly inhibitors. hit rate 2.3% among 330,000; note: nearly all actives have a fitted effect of over 55% in size
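5-Fluorouridine DNA damage + compound/DMSO, 2,000 cells/well, 16 h, 37 °C/5% CO2. ONE-Glo, 30 min RT, luminescence. Readout = decrease in reporter signal.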
Hits are given with their value; – = inactive; ? = inconclusive; · = no result shown; ! = not active in a repeat; [ ] = remark or other dose. Calls come from the whole dose curve; as a rule, active = well fitted curve in the direction sought with a large enough effect; inconclusive = small, poorly fitted or top-dose-only effect, or another doubt; inactive = no such curve, though single readings can be large; an effect the other way counts as inactive or inconclusive.

SMILES | VP16 counter | MCF10A rerep | SW480 rereplic | RORgamma inh | ELG1 repair inh
CCn1cnc2c1c(=O)n(CC(=O)OC)c(=O)n2Cc1ccccc1 | – | – | – | – | –
CC1(c2ccc(Cl)cc2)NC(=O)N(CC(=O)NCCC2=CCCCC2)C1=O (centres undefined) | · | – | 0.16µM | · | –
Cc1ccc(S(=O)(=O)NCC(=O)OC(C)C(=O)NC(=O)NC2CCCCC2)cc1C (centres undefined) | · | – | – | · | –
CCCCNc1c(-c2ccc(Sc3ccc(OC)cc3)cc2)nc2cc(C)ccn12 | · | 23µM | ? | · | ?
CCOC(=O)C1CCCN(CC(=O)Nc2c(C(=O)OC)[nH]c3ccc(Cl)cc23)C1 (centres undefined) | – | – | – | ? | 20.6µM
COc1ccc(OC)c2sc(NNC(=O)C3COc4ccccc4O3)nc12 (centres undefined) | – | ? | – | ? | ?
O=C1N(c2ccccc2)C[C@@H]2C[C@@H](c3cc4ccccc4o3)N3CCC[C@@]123 | ? | ? | ? | – | –
CC1=NN(c2nc(N)nc(/C(C#N)=C/c3ccc([N+](=O)[O-])o3)n2)C(C)(C)C1 | · | 3.3µM | 8.2µM | · | ·
COc1ccc2nc(NC(=O)Cn3cnc4ccccc4c3=O)sc2c1 | – | – | – | ? | ?
CCOC(=O)CC(NS(=O)(=O)Cc1ccccc1)c1ccc(C)cc1 (centres undefined) | – | – | – | –[10 µM] | –
O=C(Nc1ccc(F)cc1)N1CCN(c2ccc3nnc(-c4ccc(F)cc4)n3n2)CC1 | – | – | – | – | 7.3µM
COc1cc(C(=O)O/N=C2\C=CC(=O)C=C2C)cc(OC)c1OC | 4µM | – | – | 7.1µM | –
CN(C)c1ccc(/C=C/c2ccncc2)cc1 | ? | ? | ? | – | ?
Cc1cc(=O)cc(C)n1-c1ccccc1N | – | – | – | – | –
Brc1ccc(Nc2ncnc3[nH]ncc23)cc1 | – | – | – | – | –
O=C(Nc1c2c(nn1-c1ccccc1)CS(=O)(=O)C2)c1ccccc1Br | – | – | – | – | –
CCOC(=O)c1c(NC(=O)CSc2nc3ccccc3o2)sc(C(C)=O)c1C | ? | ? | – | 12.6µM | –
COc1ccccc1OCc1nc2ccccc2n1C | ? | – | – | – | ?
CCC1Sc2ccc(S(=O)(=O)CCC(=O)Nc3ccc(C(=O)OC)cc3)cc2NC1=O (centres undefined) | ? | – | – | – | –
CCc1cc2c(CN(C)Cc3ccccc3F)cc(=O)oc2cc1O | – | 18µM | ? | – | –
CCN(CC)S(=O)(=O)c1cc(NC(=O)COc2ccc(C#N)cc2OC)ccc1C | – | – | · | ? | 13µM
CCc1ccc2oc(-c3cc(N)ccc3O)nc2c1 | 3.98µM | ? | – | 2.51µM | ?
COC(=O)c1ccccc1NC(=S)N(Cc1ccc2c(c1)OCO2)Cc1cc2ccc(OC)cc2[nH]c1=O | – | – | – | – | 7.3µM
O=C(CO/N=C/c1ccc(OC(F)F)cc1)N1CCc2ccccc21 | – | ? | – | – | –
CC(Oc1cccc(Cl)c1)C(=O)Nc1ccc(S(=O)(=O)N(C)C2CCN(C)CC2)cc1 (centres undefined) | · | ? | – | · | –
SMILES | VP16 counter | MCF10A rerep | SW480 rereplic | RORgamma inh | ELG1 repair inh
COc1ccc(OC)c2c1sc(=NC(=O)C(C)C)n2C | 20µM | – | – | – | –
COc1cc(CC(=O)Nc2ccc3c(c2)CCC3)cc(OC)c1OC | – | ? | – | ? | –
Cc1oc(-c2cccc(Cl)c2)nc1CS(=O)(=O)CC(=O)NC1CC1 | – | ? | – | – | –
COCCCNc1nc2ccccc2nc1NS(=O)(=O)c1ccc(Cl)cc1 | – | – | – | – | –
CC(=O)c1cc2c(cc1NS(=O)(=O)c1ccccc1)OCO2 | – | – | – | – | ?
Cc1cc(C(=O)NNC(=S)NC2CCCCC2)cs1 | ? | – | – | 3.2µM | ?
COc1cccc(CNC(=O)COC(=O)c2c(NC(C)=O)sc(C)c2C)c1 | · | – | 16.4µM | · | –
COC(=O)c1ccc(C(=O)Nc2ccc3nc(-c4ccncc4)[nH]c3c2)cc1 | – | – | – | – | –
CSc1ncccc1C(=O)Nc1nnc(C2CC2)s1 | – | – | – | – | –
CCOC(=O)N1CCN(CC(=O)Nc2c(C(=O)OC)[nH]c3ccccc23)CC1 | – | 5.8µM | – | – | ?
COCCCNC(=S)NCCNc1nc2cc(C)cc(C)c2cc1C#N | ? | – | – | 8.9µM | –
O=[N+]([O-])c1ccc(NNC(=S)Nc2ccc(F)cc2)cc1 | 11.2µM | – | – | ? | ?
CC[C@H](C)[C@H](NC(=O)[C@H](Cc1ccccc1)NC(=O)[C@H](CC(C)C)NC(=O)[C@H](CCSC)NC(=O)[C@H](CCC(=O)O)NC(=O)[C@H](CCC(=O)O)NC(=O)[C@H](CC(=O)O)NC(=O)[C@H](CO)NC(=O)[C@@H]1CCCN1C(=O)[C@H](CCCCN)NC(=O)[C@@H](N)[C@@H](C)O)C(=O)N[C@@H](Cc1ccc(O)cc1)C(=O)NCC(=O)N[C@@H](Cc1cnc[nH]1)C(=O)N[C@@H](Cc1ccc(O)cc1)C(=O)N[C@@H](CCCCN)C(=O)N[C@@H](CCC(N)=O)C(=O)N[C@@H](C)C(=O)N[C@H](C(=O)N[C@H](C(=O)NCC(=O)N[C@@H](CC(=O)O)C(=O)N[C@H](C(=O)N[C@@H](CC(N)=O)C(=O)N[C@H](C(=O)N[C@@H](CCC(=O)O)C(=O)N[C@@H](CCCNC(=N)N)C(=O)N1CCC[C@H]1C(=O)NCC(=O)N[C@@H](CCSC)C(=O)N[C@@H](CC(C)C)C(=O)N[C@@H](CC(=O)O)C(=O)N[C@@H](Cc1ccccc1)C(=O)N[C@H](C(=O)O)[C@@H](C)O)[C@@H](C)O)[C@@H](C)CC)C(C)C)[C@@H](C)O | – | · | · | – | ·
COc1ccc(CNC(=O)COC(=O)c2n[nH]c3ccccc23)cc1OC | – | ? | – | ? | 16.4µM
Cc1cccc(NC(=S)N2N=CCC2c2ccccc2)c1 (centres undefined) | ? | – | – | – | ?
COC(=O)c1sc(S(=O)(=O)Nc2c(C)nn(C)c2C)c(C(=O)OC)c1C | · | – | – | · | –
CCOC(=O)C(C)Oc1cccc2c(=O)n(CC(=O)NCCc3ccccc3)ccc12 (centres undefined) | – | – | – | – | –
O=C(NCCC1CCCCN1S(=O)(=O)c1cccs1)C(=O)Nc1ccccc1 (centres undefined) | · | ? | – | · | –
CSc1nc(Oc2ccc(F)cc2)c2ccccc2n1 | – | ? | – | – | –
O=C(Nc1ccc2c(c1)OCCO2)c1cccc(C(=O)Nc2ccc3c(c2)OCCO3)c1 | – | – | – | – | –
Cc1nc(NCc2ccco2)[nH]c(=O)c1CCC(C)C | – | – | – | – | –
O=C(O)c1cc(N/N=C/c2ccncc2)ccc1Cl | – | – | – | – | –
C=CCOc1ccc(C2NC(=S)NC(c3ccccc3)=C2C(C)=O)cc1OC (centres undefined) | – | – | – | 14µM | –
c1ccc2sc(Sc3ncnc4sccc34)nc2c1 | ? | 20.6µM | ? | 10µM | –
COc1ccccc1/C=C/C(=O)/C=C/c1ccccc1O | ? | 10µM | ? | ? | ?
SMILES | VP16 counter | MCF10A rerep | SW480 rereplic | RORgamma inh | ELG1 repair inh
COCCNC(=O)C(=O)NCC1OCCCN1S(=O)(=O)c1cccs1 (centres undefined) | – | – | – | – | ?
COc1ccc(CCn2c(=N)c(C(=O)NC3CCCCC3)cc3c(=O)n4ccccc4nc32)cc1 | ? | ? | ? | – | –
COC(=O)NC(c1ccccc1)c1c[nH]c2ccc(OC)cc12 (centres undefined) | – | · | · | – | ·
CCOc1ccc(Cl)cc1S(=O)(=O)N1CCC(C(=O)NC2CC2)CC1 | – | – | – | – | –
CCOc1ccc(NS(=O)(=O)c2cc(NC(=O)c3ccc(C)cc3)ccc2Cl)cc1 | – | 2.1µM | 4.6µM | ? | 6.5µM
NS(=O)(=O)c1cccc(NC(=S)NC(=O)C23CC4CC(CC(C4)C2)C3)c1 | – | ? | – | – | –
CO[C@@]1(NC(=O)Cc2cccs2)C(=O)N2C(C(=O)O)=C(COC(N)=O)CSC21 (some centres undefined) | – | · | · | – | ·
COc1ccc2oc(/C=C/N(C)C)c(C(=O)c3ccc(Cl)cc3)c2c1 | – | 6.31µM | – | – | –
COc1cc(C(=O)N/N=C/c2ccc3c(c2)c2ccccc2n3C)ccc1O | – | 13µM | ? | – | –
Cc1noc(C)c1C(=O)Nc1nc2ccc(S(C)(=O)=O)cc2s1 | 11µM | – | – | – | ?
